In ChEMBL document CHEMBL1157539, “Thousands of chemical starting points for antimalarial lead identification” (Nature, 2010) one finds Inhibition data, which are given here for 29 compounds.

Holding throughout (type): functional
In test [1] the test system is Plasmodium falciparum. The test can be described thus: GSK_TCMDC: Inhibition of Plasmodium falciparum 3D7 in whole red blood cells, using parasite LDH activity as an index of growth. Test compounds present at 2uM.
The test system of test [2] is Plasmodium falciparum. The test can be described thus: GSK_TCMDC: Inhibition of Plasmodium falciparum Dd2 in whole red blood cells, using parasite LDH activity as an index of growth. Test compounds present at 2uM.
The test system of a further test is HepG2. The test can be described thus: GSK_TCMDC: Percent inhibition of human HepG2 cell line. Test compounds present at 10uM.

For orientation: Inhibition means the share of the control response that was lost under treatment. A lower Inhibition goes with a weak effect. `O=C(Nc1ccon1)c1cc(-c2cccnc2)nc2ccc(Br)cc12`: the Inhibition with Plasmodium falciparum [1] was 99%; in the test with Plasmodium falciparum [2] it was 77%; in the test with HepG2, 7%.
In the same order, the values of `Cc1ccc(CNC(=O)[C@H](CCCN)Nc2nc(NCC3CCCCC3)ncc2C)cc1.O=C(O)C(F)(F)F` are 92%, 5% and 1%.
For `c1ccc(-c2ccc(-c3nc4ccccc4[nH]3)cc2)cc1`, in that order: 93%, 83% and 10%.
Regarding `Fc1c(CNCC2CCN(CC3CCCCC3)CC2)cccc1C(F)(F)F.O=C(O)C(F)(F)F`, the Inhibition was found to be 93% in the test on Plasmodium falciparum [1], 7% with Plasmodium falciparum [2] and 35% in the test on HepG2.
On to `COc1ccc2nc3cc(Cl)ccc3c(Nc3ccc(Sc4ccc(Nc5c6ccc(Cl)cc6nc6ccc(OC)cc56)cc4)cc3)c2c1.Cl`, for which the Inhibition in the test on Plasmodium falciparum [1] is 92%; in the test with Plasmodium falciparum [2], 94%; with HepG2 it was 1%.
For `CC(C)CN(Cc1c(O)ccc2[nH]c(-c3ccc(F)cc3F)nc12)CC(C)C`, in that order: 98%, 92% and 11%.
Regarding `Fc1ccc2[nH]c(-c3cccc(-c4cccc(CNCC5CCCO5)c4)c3)nc2c1.O=C(O)C(F)(F)F` (configuration not stated), the Inhibition is given as 99% in the test with Plasmodium falciparum [1], 94% with Plasmodium falciparum [2] and 40% with HepG2.
With `O=C(NCCc1ccccc1)N(Cc1cccc(-c2ccc(CNC3CCCC3)cc2)c1)C1CCN(Cc2ccccc2)CC1.O=C(O)C(F)(F)F`, the Inhibition stood at 98% in the test with Plasmodium falciparum [1], 84% in the test on Plasmodium falciparum [2] and 36% in the test on HepG2.
In the case of `O=C(O)C(F)(F)F.OC1CCCN(Cc2cccc(-c3ccc(-c4nc5cc(C(F)(F)F)ccc5[nH]4)cc3)c2)C1` (configuration not stated), the Inhibition came out at 100% in the test with Plasmodium falciparum [1], 91% in the test on Plasmodium falciparum [2] and 27% in the test on HepG2.
Consider `Cl.c1ccc2c(Nc3ccc(OCCOCCOc4ccc(Nc5c6ccccc6nc6ccccc56)cc4)cc3)c3ccccc3nc2c1`, for which the Inhibition is listed as 100% in the test with Plasmodium falciparum [1], 97% in the test with Plasmodium falciparum [2] and 38% in the test on HepG2.
Consider `COc1ccc(CNC(=O)c2cnc3c(O)cccc3c2Nc2cccc(NC(=O)c3ccc(Cl)c([N+](=O)[O-])c3)c2)cc1.O=C(O)C(F)(F)F`, for which the Inhibition came to 86% in the test on Plasmodium falciparum [1], 21% in the test with Plasmodium falciparum [2] and 48% in the test on HepG2.
For `Cc1cc(C(=O)CSc2nc3ccccc3n2-c2ccccc2)c(C)n1C1CCS(=O)(=O)C1` (configuration not stated), the Inhibition is 92% in the test with Plasmodium falciparum [1], 0% in the test with Plasmodium falciparum [2] and 0% in the test with HepG2.
In the case of `OC(c1ccc(Cl)cc1)(c1ccc(Cl)cc1)C(c1ccc(Cl)cc1)n1ccnc1` (configuration not stated), the Inhibition in the test on Plasmodium falciparum [1] is given as 100%; in the test on Plasmodium falciparum [2], 100%; in the test on HepG2, 15%.
Regarding `Cl.NC(=O)c1ccccc1Nc1nc(Nc2cccc(N3CCN(CCO)CC3)c2)ncc1Cl`, the Inhibition in the test with Plasmodium falciparum [1] is given as 95%; in the test on Plasmodium falciparum [2] it was 98%; with HepG2, 93%.
With `O=C(Nc1ccc(C(F)(F)F)cc1)c1ccc(S(=O)(=O)NCC2CCCN(CC3CCCCC3)C2)cc1.O=C(O)C(F)(F)F` (configuration not stated), the Inhibition is 93% with Plasmodium falciparum [1], 0% in the test on Plasmodium falciparum [2] and 44% with HepG2.
Turning to `CCCCCCCc1c(C)nc2cccc(OC)c2c1O`, the figures for the Inhibition with Plasmodium falciparum [1], in the test with Plasmodium falciparum [2] and in the test on HepG2 were 95%, 47% and 43%, respectively.
In the case of `N#Cc1ccc(-c2ccc(C(=O)NCCCCN3CCC(c4cn(CCCO)c5ccccc45)CC3)cc2)cc1`, the Inhibition worked out at 98% in the test on Plasmodium falciparum [1], 56% in the test with Plasmodium falciparum [2] and 31% in the test on HepG2.
Take `CC(=O)Nc1ccc(C(=O)Nc2ccc(-c3csc(-c4nc5ccccc5[nH]4)c3)cc2)cn1`: the Inhibition in the test on Plasmodium falciparum [1] worked out at 93%; in the test on Plasmodium falciparum [2] it was 0%; with HepG2, 11%.
Turning to `CC(C)(C)c1ccc(NC(=O)c2cccc(CN3CCCN(Cc4ccc(F)cc4)CC3)c2)cc1.O=C(O)C(F)(F)F`, the Inhibition with Plasmodium falciparum [1] is 88%; in the test on Plasmodium falciparum [2] it was 2%; in the test with HepG2, 35%.
For `COc1ccc(-c2cccc(NC(=O)c3cccc(C#N)c3)c2)cc1CN(C)CCN(C)C.O=C(O)C(F)(F)F`, the Inhibition worked out at 99% in the test on Plasmodium falciparum [1], 21% with Plasmodium falciparum [2] and 0% in the test with HepG2.
Turning to `c1ccc(CSC2=NNC(c3ccccn3)S2)cc1` (configuration not stated), the Inhibition in the test with Plasmodium falciparum [1] is listed as 80%; in the test with Plasmodium falciparum [2], 65%; in the test on HepG2 it was 6%.
Consider `CCOc1ccc(C(=O)Nc2cc3c(c(C(F)(F)F)c2)CCNC3)cc1Cl.Cl`, for which the Inhibition with Plasmodium falciparum [1] came out at 91%; with Plasmodium falciparum [2] it was 1%; in the test with HepG2, 4%.
Take `N#CCCN1CCN(Cc2ccc(-c3ccc(-c4nc5cc(F)ccc5[nH]4)s3)cc2)CC1.O=C(O)C(F)(F)F`: the Inhibition with Plasmodium falciparum [1] is given as 99%; in the test on Plasmodium falciparum [2] it was 38%; in the test on HepG2, 58%.
On to `Cc1ccc(CNC(=O)[C@H](CC(C)C)Nc2cc(C)nc(NCc3ccccc3C)n2)cc1.O=C(O)C(F)(F)F`, for which the Inhibition is 87% in the test on Plasmodium falciparum [1], 35% in the test on Plasmodium falciparum [2] and 3% with HepG2.
For `O=C(Cc1cccnc1)N(Cc1ccc(-c2ccc(CNCc3cccnc3)cn2)cc1)C1CCN(Cc2ccccc2)CC1.O=C(O)C(F)(F)F`, the results for the Inhibition with Plasmodium falciparum [1], with Plasmodium falciparum [2] and in the test on HepG2 were 93%, 6% and 8%, respectively.
As for `Cc1ccc(NC(=O)c2ccc(NCCCN(C)Cc3ccccc3)c([N+](=O)[O-])c2)cc1F`, the Inhibition with Plasmodium falciparum [1] is given as 100%; in the test with Plasmodium falciparum [2] it was 61%; in the test on HepG2 it was 12%.
On to `Cc1cc(C)c(NC(=O)NC2CCN(CCCCCNC(=O)/C=C/c3ccc(Cl)c(Cl)c3)CC2)c(C)c1`, for which the Inhibition with Plasmodium falciparum [1] turned out to be 100%; with Plasmodium falciparum [2] it was 17%; with HepG2, 30%.
Consider `O=C(Cc1ccccn1)Nc1cccc(-c2cccc(-c3nc4cc(C(F)(F)F)ccc4[nH]3)c2)c1`, for which the Inhibition in the test with Plasmodium falciparum [1] was 95%; in the test with Plasmodium falciparum [2], 22%; in the test with HepG2 it was 26%.
`CS(=O)(=O)c1cccc(-c2cnc3[nH]cc(-c4cccc(CCN)c4)c3c2)c1.O=C(O)C(F)(F)F`: the results for the Inhibition with Plasmodium falciparum [1], in the test on Plasmodium falciparum [2] and in the test with HepG2 were 99%, 74% and 0%, respectively.
